# Measured values published in paper PMC8384837, “Expanding the binding specificity for RNA recognition by a PUF domain”.
# Experiments:
# Test in all cases: yeast three-hybrid, YBZ-1, SC-Leu-His + 0.5 mM 3-AT, 4 days
# Details in all cases: tags: N-Gal4 AD-HA kept; label: inside an RPR1-promoter hybrid RNA with tandem MS2 sites; ssRNA
# [1] = target: PUM1 PUF domain R8-VFK (Homo sapiens, UniProt Q14671 828-1176, N1122V;Y1123F;Q1126K)
# In short: (§1)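 Sequencing with Illumina followed PCR amplification of the repeat regions from transformants grown four days on SC-Leu (input) or SC-Leu-His + 0.5 mM 3-AT (selection). The transformants were strain YBZ-1 with a LexA–MS2 coat fusion and a HIS3 reporter, carrying Pumilio-1 PUF domain libraries and matching RNA elements. The interaction score is the log change in variant frequency from input to selection, computed in log2 with a pseudocount of 1 for absent variants.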
# [2] = target: PUM1 PUF domain R5-GRY (Homo sapiens, UniProt Q14671 828-1176, C1007G;Q1011Y)
# In short: as §1
# [3] = target: PUM1 PUF domain R5-SKC (Homo sapiens, UniProt Q14671 828-1176, C1007S;R1008K;Q1011C)
# In short: as §1
# [4] = target: PUM1 PUF domain R5-FRK (Homo sapiens, UniProt Q14671 828-1176, C1007F;Q1011K)
# In short: as §1
# [5] = target: PUM1 PUF domain R5-RYE (Homo sapiens, UniProt Q14671 828-1176, C1007R;R1008Y;Q1011E)
# In short: as §1
# [6] = target: PUM1 PUF domain R3-VWG (Homo sapiens, UniProt Q14671 828-1176, C935V;R936W;Q939G)
# In short: as §1
# [7] = target: PUM1 PUF domain R4-TPV (Homo sapiens, UniProt Q14671 828-1176, N971T;H972P;Q975V)
# In short: as §1
# [8] = target: T1, PUM1 PUF domain R6-NRS (Homo sapiens, UniProt Q14671 828-1176, Y1044R;Q1047S)
# T1 sequence: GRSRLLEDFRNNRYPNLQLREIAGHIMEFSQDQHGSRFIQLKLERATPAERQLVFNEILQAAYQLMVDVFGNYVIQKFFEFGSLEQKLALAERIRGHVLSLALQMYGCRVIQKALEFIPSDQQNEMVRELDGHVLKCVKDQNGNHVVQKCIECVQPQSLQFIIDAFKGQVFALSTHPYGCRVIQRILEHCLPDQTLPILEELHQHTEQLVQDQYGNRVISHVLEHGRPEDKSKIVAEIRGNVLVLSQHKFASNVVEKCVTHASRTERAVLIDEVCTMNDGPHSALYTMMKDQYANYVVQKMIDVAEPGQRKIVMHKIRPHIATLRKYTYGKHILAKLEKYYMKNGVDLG
# In short: as §1
# [9] = target: PUM1 PUF domain R4-RIY (Homo sapiens, UniProt Q14671 828-1176, N971R;H972I;Q975Y)
# In short: as §1
# [10] = target: PUM1 PUF domain R4-GPY (Homo sapiens, UniProt Q14671 828-1176, N971G;H972P;Q975Y)
# In short: as §1
sequence,measurement,setting,value
GGCUAGAACUAGUGGAUCCCCCGGCGCCCGGCGGCUCGAGCCCGGGUAAGCGUAAAUAGUCUGCAUGCCGCCGGGCGCCAUGCCUGCAGGUCGACUCUAGAAAACAUG,binding signal,[1],4.7 log2 enrichment (interaction score)
GGCUAGAACUAGUGGAUCCCCCGGCGCCCGGCGGCUCGAGCCCGGGUAAGUGUCAAUAGUCUGCAUGCCGCCGGGCGCCAUGCCUGCAGGUCGACUCUAGAAAACAUG,binding signal,[2],0.08 log2 enrichment (interaction score)
same,binding signal,[3],1.38 log2 enrichment (interaction score)
same,binding signal,[4],3.81 log2 enrichment (interaction score)
GGCUAGAACUAGUGGAUCCCCCGGCGCCCGGCGGCUCGAGCCCGGGUAAGUGUUAAUAGUCUGCAUGCCGCCGGGCGCCAUGCCUGCAGGUCGACUCUAGAAAACAUG,binding signal,[2],3.13 log2 enrichment (interaction score)
same,binding signal,[5],4.59 log2 enrichment (interaction score)
same,binding signal,[3],3.5 log2 enrichment (interaction score)
same,binding signal,[4],3.62 log2 enrichment (interaction score)
GGCUAGAACUAGUGGAUCCCCCGGCGCCCGGCGGCUCGAGCCCGGGUAAGUGUAAUUAGUCUGCAUGCCGCCGGGCGCCAUGCCUGCAGGUCGACUCUAGAAAACAUG,binding signal,[6],2.33 log2 enrichment (interaction score)
GGCUAGAACUAGUGGAUCCCCCGGCGCCCGGCGGCUCGAGCCCGGGUAAGUGUAUAUAGUCUGCAUGCCGCCGGGCGCCAUGCCUGCAGGUCGACUCUAGAAAACAUG,binding signal,[7],2.96 log2 enrichment (interaction score)
GGCUAGAACUAGUGGAUCCCCCGGCGCCCGGCGGCUCGAGCCCGGGUAAGUGUACAUAGUCUGCAUGCCGCCGGGCGCCAUGCCUGCAGGUCGACUCUAGAAAACAUG,binding signal,[7],2.89 log2 enrichment (interaction score)
GGCUAGAACUAGUGGAUCCCCCGGCGCCCGGCGGCUCGAGCCCGGGUAAGUGUAAGUAGUCUGCAUGCCGCCGGGCGCCAUGCCUGCAGGUCGACUCUAGAAAACAUG,binding signal,[6],1.81 log2 enrichment (interaction score)
GGCUAGAACUAGUGGAUCCCCCGGCGCCCGGCGGCUCGAGCCCGGGUAAGUGUAAAUAGUCUGCAUGCCGCCGGGCGCCAUGCCUGCAGGUCGACUCUAGAAAACAUG,binding signal,[2],3.42 log2 enrichment (interaction score)
same,binding signal,[7],2.59 log2 enrichment (interaction score)
same,binding signal,[6],4.18 log2 enrichment (interaction score)
same,binding signal,[8],3.98 log2 enrichment (interaction score)
same,binding signal,[4],2.17 log2 enrichment (interaction score)
same,binding signal,[9],7.23 log2 enrichment (interaction score)
same,binding signal,[10],2.92 log2 enrichment (interaction score)
